Bioassay records as filed in PubChem.
KCNQ2 inh: blocks the rat KCNQ2 potassium channel. O88943. CHO-K1 KCNQ2, FluxOR thallium flux, 20 min; stronger effect = lower value. B-score at 10 µM. hit rate 1.1% among 310,000;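 active = fluorescence ratio B-score at most minus 3 library SDs, with starting brightness B-score within 2 library SDs, cut at about -5.5 in these data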
KCNQ2 enhance: potentiators of rat KCNQ2 potassium channel. CHO-K1 KCNQ2, FluxOR thallium flux fluorescence; stronger effect = higher value. B-score at 10 µM. hit rate 0.54% among 310,000. O88943;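 active = fluorescence ratio B-score at least 3 SD of library B-scores, with initial fluorescence B-score within 3 of them, cut at about 5.3 in these data; same plate scores as AID 2156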;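 also: B-score of peak minus minimum over baseline fluorescence ratio after K+ and Tl+ stimulus; positive B-score means potentiation of KCNQ2 with more thallium influx and brighter signal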
KCNQ2 inh conf: confirmation of rat KCNQ2 potassium channel inhibitors. shares compounds with KCNQ2 inh. KCNQ2-expressing cells, thallium flux, inhibition; stronger effect = lower value. activity change, negative = inhibition, % at 10 µM. hit rate 57% among 1,000. AID 493025
KCNQ1 spec: selectivity of KCNQ2 inhibitors against human KCNQ1. shares compounds with KCNQ2 inh. KCNQ1-expressing cells, FluxOR thallium flux fluorescence; stronger effect = lower value. activity change, negative = inhibition, % at 10 µM. hit rate 15% among 1,000;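 active = activity change at least 3 SD of negative controls below their mean in both duplicate wells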;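 also: CHO cells stably transfected with KCNQ1 and depolarized by potassium stimulus; peak minus minimum fluorescence over baseline after thallium addition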
Target sequence (P51787 whole entry, looked up): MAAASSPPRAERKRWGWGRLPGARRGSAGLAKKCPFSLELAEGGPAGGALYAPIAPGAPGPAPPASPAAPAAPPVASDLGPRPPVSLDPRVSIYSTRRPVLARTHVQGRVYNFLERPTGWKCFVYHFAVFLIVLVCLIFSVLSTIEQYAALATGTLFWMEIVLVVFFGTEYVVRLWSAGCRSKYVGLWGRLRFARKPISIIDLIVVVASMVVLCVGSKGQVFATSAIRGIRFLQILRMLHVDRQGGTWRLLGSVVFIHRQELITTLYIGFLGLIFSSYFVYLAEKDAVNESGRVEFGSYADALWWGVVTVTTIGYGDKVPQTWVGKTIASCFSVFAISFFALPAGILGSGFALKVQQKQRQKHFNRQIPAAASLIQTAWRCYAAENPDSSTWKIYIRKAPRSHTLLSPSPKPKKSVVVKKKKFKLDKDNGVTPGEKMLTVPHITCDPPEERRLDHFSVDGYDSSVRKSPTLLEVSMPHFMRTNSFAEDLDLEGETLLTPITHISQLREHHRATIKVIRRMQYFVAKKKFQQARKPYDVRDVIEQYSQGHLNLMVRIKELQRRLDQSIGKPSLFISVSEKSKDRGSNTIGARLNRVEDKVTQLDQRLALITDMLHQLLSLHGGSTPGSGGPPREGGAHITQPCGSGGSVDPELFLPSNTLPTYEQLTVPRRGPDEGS
CHO parental ctr: counter-screen for KCNQ2 inhibitors: effect in parental CHO cells; activity change, % at 10 µM; shares compounds with KCNQ2 inh; thallium flux counter-screen; stronger effect = lower value; hit rate 14% among 1,000; AID 493029
KCNQ2 inh confirm: confirmation of rat KCNQ2 potassium channel inhibitors | shares compounds with KCNQ2 inh | KCNQ2-expressing cells, automated patch clamp current | calls only at 10 µM | hit rate 49% among 550 | AID 588531
Hits are given with their value; i = inactive; nt = not tested or not shown; + = active, no number. Sampled rows, rich in hits. Any-hit rate of the full collection: about 1.6%. Unless noted, no rule for the calls is given here.

SMILES | KCNQ2 inh | KCNQ2 enhance | KCNQ2 inh conf | KCNQ1 spec | CHO parental ctr | others
CCN(c1ccc(OC)cc1)S(=O)(=O)N1CCCC(C(=O)NCc2ccccc2Br)C1 (stereo not given) | -10 | i | i | i | i
Cc1cc(NC(=O)CSCC(=O)Nc2cccc(S(=O)(=O)N3CCCCCC3)c2)no1 | i | nt | nt | nt | nt
O=C(O)C1CC(O)CN1c1nc(Cl)ccc1[N+](=O)[O-] (stereo not given) | i | nt | nt | nt | nt
COc1cccc(NC(=O)c2ccc(-n3cnnn3)cc2)c1 | i | nt | nt | nt | nt
CC(CCN1CCC(n2nccc2NC(=O)c2ccccc2Cl)CC1)c1ccccc1 (stereo not given) | i | nt | nt | nt | nt
N=c1c2c(ncn1Cc1ccco1)Oc1ccc3ccccc3c1C2c1ccccc1 (stereo not given) | i | i | nt | nt | nt
Cc1cc2ccccc2n1CCNC(=O)Cc1ccccc1 | i | nt | nt | nt | nt
COc1cccc(-c2nc(CS(=O)(=O)CC(=O)NC3CCCc4ccccc43)c(C)o2)c1 (stereo not given) | -10 | i | -32% | i | i | KCNQ2 inh confirm=+
O=C(Cc1ccccc1)NC1c2ccccc2-c2ccccc21 | -6.8 | i | i | i | i
CCCn1c(N)c(N(CCOC)C(=O)CSCC(=O)Nc2ccc(OC)cc2)c(=O)[nH]c1=O | i | nt | nt | nt | nt
CN(Cc1nccn1C)C(=O)C1CCC(=O)N(CCc2ccc(Cl)cc2)C1 (stereo not given) | i | nt | nt | nt | nt
Cn1cccc1C(=O)NCc1ccc(S(N)(=O)=O)cc1 | i | i | nt | nt | nt
Cn1c(C(=O)NCCc2c[nH]c3ccccc23)cc2sccc21 | i | nt | nt | nt | nt
COc1cc2c(C(=O)N3CCN(c4ccccc4)CC3)c(C)oc2cc1Br | -7.42 | i | -37.0% | i | i | KCNQ2 inh confirm=+
Cn1c(-c2ccc3c(c2)OCO3)cnc1NCc1cccc(Cl)c1 | -9.04 | i | i | i | i
COCCn1c(SC(C)C(=O)NCC2CCCO2)nc2scc(-c3ccc(F)cc3)c2c1=O (stereo not given) | i | i | nt | nt | nt
O=C(N[C@@H]1CCC(=O)N(CC[C@H](Oc2ccccc2)c2ccccc2)CC1)OCc1ccccc1 | i | nt | nt | nt | nt
Cc1cc(NC(=O)CS(=O)(=O)c2cn(Cc3ccc(F)cc3)c3ccccc23)no1 | i | nt | nt | nt | nt
O=C(/C=C/c1cccc(C(F)(F)F)c1)Nc1cccc(C(F)(F)F)c1 | -8.2 | i | i | i | i
Cc1ccc(S(=O)(=O)CCC(=O)OCC(=O)NC2CCS(=O)(=O)C2)cc1 (stereo not given) | i | i | nt | nt | nt
Cc1ccccc1-c1nc2ccc(Cl)cc2c(=O)n1O | i | nt | nt | nt | nt
Cc1cccc2cc(C#N)c(N3CCC(O)CC3)nc12 | i | nt | nt | nt | nt
Cc1ccc(C)c(N=C2CCCN2Cc2ccccc2)c1C#N | -7.3 | i | i | i | i
COc1ccc(CCNCC(O)Cn2c3ccccc3c3ccccc32)cc1OC (stereo not given) | -7.03 | i | -24.0% | i | i | KCNQ2 inh confirm=i
COc1ccccc1NC(=O)C1CCN(C(=O)C2CC(=O)N(c3ccc(C)cc3)C2)CC1 (stereo not given) | i | i | nt | nt | nt
SMILES | KCNQ2 inh | KCNQ2 enhance | KCNQ2 inh conf | KCNQ1 spec | CHO parental ctr | others
N/C(=N\O)c1ccccc1N1CCCCC1 | i | i | nt | nt | nt
CN1CCc2c(sc(NC(=O)c3ccc4ccccc4c3)c2C(N)=O)C1 | i | nt | nt | nt | nt
CCN(CC)C(=O)CC(c1ccccc1)c1ccco1 (stereo not given) | i | nt | nt | nt | nt
COc1cccc2c1OCC/C2=N\NC(=O)COc1ccc(C)cc1 | i | i | nt | nt | nt
CCCn1c(=O)c(C(=O)NCCc2ccc(OC)cc2)c(O)c2ccccc21 | -8.2 | i | i | i | i
CCN1CCN(C(=O)CSCc2nc(-c3ccc(OC)c(OC)c3)oc2C)CC1 | i | nt | nt | nt | nt
CCOC(=O)N1CCc2c(sc3c2c(=O)n(Cc2ccccc2)c(=O)n3Cc2ccc(C)cc2)C1 | -7.7 | i | i | i | i
CN(C(=O)CN1C(=O)C2C3CC(C(Br)C3Br)C2C1=O)C1CCCCC1 (stereo not given) | i | nt | nt | nt | nt
CCN(CC)C(=S)Nc1ccc2nc3n(c(=O)c2c1)CCCCC3 | i | i | nt | nt | nt
COc1cccc(/C=C(/C(=O)OCC(=O)NC2CCCCCCC2)c2ccccc2)c1 | -8.5 | i | -16% | i | i | KCNQ2 inh confirm=i
O=c1cc2c(nn1Cc1c(Cl)cccc1Cl)-c1ccccc1CC2 | i | i | nt | nt | nt
O=C(NCc1ccc(Cl)cc1)c1cc(S(=O)(=O)N2CCCCC2)c[nH]1 | i | i | nt | nt | nt
CN(C(=O)COc1ccc(Cl)cc1Br)C1CCCCC1 | -7.75 | i | -30.5% | i | i | KCNQ2 inh confirm=+
Cc1ccc(-c2cc(C(=O)Nc3ccccc3C)c3ccccc3n2)o1 | -10 | i | -40% | i | i | KCNQ2 inh confirm=+
COC(=O)c1ccccc1-n1c(C)nc(=O)c(-c2ccccc2)c1C | i | nt | nt | nt | nt
CCc1ccc(CN(C)C(=O)CCc2nnc(CCc3ccccc3OC)o2)nc1 | i | nt | nt | nt | nt
Cc1cccc(-n2nc3c(c2NC(=O)c2ccc(Br)o2)CSC3)c1 | -9 | i | -28% | i | i | KCNQ2 inh confirm=i
c1ccc(OCCOCCN2CCc3ccccc3C2)cc1 | i | i | nt | nt | nt
C(=C\c1ccccc1)/CSc1nnc(-c2ccncc2)n1Cc1ccco1 | i | nt | nt | nt | nt
O=C(Nc1cccc(C(F)(F)F)c1)c1ccc2nc(-c3ccco3)c(-c3ccco3)nc2c1 | -8.5 | i | -30% | i | i | KCNQ2 inh confirm=+
Cc1cc(C)cc(NC(=O)C(OC(=O)Cn2cnc3c2c(=O)n(C)c(=O)n3C)c2ccccc2)c1 (stereo not given) | -9 | i | -24% | i | i | KCNQ2 inh confirm=i
COc1ccc(N2CCN(Cc3cc4c(cc3O)CCC4)CC2)cc1 | i | i | nt | nt | nt
Cc1ccc(NC(=O)Cn2cnc([N+](=O)[O-])c2)cc1C | i | nt | nt | nt | nt
Cc1ccc(C(=O)C(c2ccccc2)N2Cc3ccccc3C2=N)cc1 (stereo not given) | -8.55 | i | -31.5% | i | i | KCNQ2 inh confirm=+
O=C(NCCn1cc(SCc2ccc(F)cc2)c2ccccc21)c1c(F)cccc1F | i | i | nt | nt | nt
SMILES | KCNQ2 inh | KCNQ2 enhance | KCNQ2 inh conf | KCNQ1 spec | CHO parental ctr | others
COc1cc2c(cc1OC)CN(CCC(=O)c1ccc(Br)cc1)CC2 | -9.6 | i | -45% | -43% | -36% | KCNQ2 inh confirm=i
Cc1ccc(CN2CCN(/N=C/c3ccc(C)s3)CC2)c(C)c1 | -7.91 | i | i | i | i
CCC1=Nc2cc(C(=O)NCCN3CCOCC3)ccc2Sc2ccc(Br)cc21 | i | nt | nt | nt | nt
O=C(Nc1cccc(Cl)c1)N(CCN1CCOCC1)Cc1ccccc1F | i | nt | nt | nt | nt
Cc1ccc(O)c(NC(=O)c2onc(C)c2Cl)c1 | i | nt | nt | nt | nt
CCN1/C(=C/c2ccc3cc(C)ccc3[n+]2CC)Sc2ccccc21 | i | nt | nt | nt | nt
Cc1cc2ccccn2c1C(=O)c1ccncc1 | i | i | nt | nt | nt
CN1CCN(c2nc(-c3cccnc3)nc3ccccc23)CC1 | i | i | nt | nt | nt
Cn1nc(C(=O)Nc2ccc(S(=O)(=O)N3CCOCC3)cc2)c2ccccc2c1=O | i | nt | nt | nt | nt
CN1CCN(C2=C(Cl)C(=O)N(C3CCCCC3)C2=O)CC1 | i | nt | nt | nt | nt
CCOc1ccc(C(=O)NCC(=O)NCC2CCCCC2)cc1OCC | i | i | nt | nt | nt
C=CCn1c(=O)c(C(=O)NCCc2ccccc2)c(O)c2ccccc21 | -6.9 | i | i | i | i
OC(CNCc1ccco1)COc1ccccc1 (stereo not given) | i | nt | nt | nt | nt
COc1cc(SC)ccc1C(=O)N1CCN(Cc2ccc3c(c2)OCO3)CC1 | i | nt | nt | nt | nt
Cc1nn(C)c(Oc2cccc(Cl)c2)c1C#N | i | nt | nt | nt | nt
